Source: PubChem BioAssay (National Center for Advancing Translational Sciences (NCATS))
HTT cytoprotect: cytoprotection in Huntington HTT-Q103 PC12 cell model; PC12 HTT-Q103 induced, cytoprotection, ATP luminescence, 40 h; Potency, µM (highest dose often 56.4 µM), for inactives: cytoprotection (ATP increase), hits mostly activators; 230,000 tested, 0.14% active; AID 1471; note: potency is the fitted concentration of half-maximal effect; % of control where 0% means no effect; nearly all actives have a fitted effect of over 45% in size
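Readout: ATPlite luminescence (ATP level). Model: stable PC12, inducible Htt exon1 Q103-GFP. Inducer: tebufenozide, 100 nM final. Compounds: dose series. No G418 in medium.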
HPGD block: blocks human HPGD enzyme activity | P15428 | purified HPGD, NADH fluorescence kinetic, PGE2 substrate | Potency, µM, for inactives: at the highest dose activity change, negative = inhibition, hits mostly inhibitors | 150,000 tested, 4.3% active | AID 894; active = well fitted inhibition curve with a large enough effect, not every such curve was filed as active; inconclusive = small, poorly fitted or top-dose-only effect, or another doubt; inactive = no such curve, though single readings can be large or run the other way; note: potency is the fitted concentration of half-maximal effect; % is set by controls: 0 for no effect and ±100 for the full control effect
Target sequence (P15428 whole entry, looked up): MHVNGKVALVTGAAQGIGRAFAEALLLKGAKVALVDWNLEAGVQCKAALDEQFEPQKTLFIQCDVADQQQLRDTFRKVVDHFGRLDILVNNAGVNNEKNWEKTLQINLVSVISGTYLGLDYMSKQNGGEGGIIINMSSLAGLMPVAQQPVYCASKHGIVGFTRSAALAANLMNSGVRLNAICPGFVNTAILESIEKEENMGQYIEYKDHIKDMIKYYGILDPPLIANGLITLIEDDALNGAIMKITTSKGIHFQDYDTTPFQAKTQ
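20 nM HPGD preincubated 15 min at room temperature with compound in 50 mM Tris-HCl pH 8, 0.01% Tween 20. Started with 1 mM NAD+ and 30 uM prostaglandin E2; NADH fluorescence (360/450 nm) read 5 times over 30-s intervals, last minus first.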
ALDH1A1 block: blocks purified human ALDH1A1 activity | AID 1030 | P00352 | Potency, µM (series often up to 75.3 µM), for inactives: top-dose activity, negative = inhibition, usual class: inhibitors | 220,000 tested, 7.3% active | Purified ALDH1A1, NADH fluorescence, propionaldehyde substrate; active = well fitted inhibition curve with a large enough effect, not every such curve was filed as active; inconclusive = small, poorly fitted or top-dose-only effect, or another doubt; inactive = no such curve, though single readings can be large or run the other way;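 note: potency is the fitted concentration of half-maximal effect; plate controls were no enzyme wells and a reference inhibitor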
GoLoco inh red: RGS12 GoLoco-Gai1 interaction inhibition. 230,000 tested, 0.44% active. P63096. Potency, µM (titrated, usually from 61.6 µM), for the others: at the top dose activity, negative = inhibition, most hits filed as inhibitors. Gai1:RGS12 GoLoco peptide FP, rhodamine, 10 min; active = well fitted inhibition curve with a large enough effect, not every such curve was filed as active; inactive = no such curve, though single readings can be large or run the other way; note: potency is the fitted concentration of half-maximal effect; % is set by controls: 0 for no effect and ±100 for the full control effect; nearly all actives have a fitted effect of over 30% in size
Target sequence (P63096 whole entry, looked up): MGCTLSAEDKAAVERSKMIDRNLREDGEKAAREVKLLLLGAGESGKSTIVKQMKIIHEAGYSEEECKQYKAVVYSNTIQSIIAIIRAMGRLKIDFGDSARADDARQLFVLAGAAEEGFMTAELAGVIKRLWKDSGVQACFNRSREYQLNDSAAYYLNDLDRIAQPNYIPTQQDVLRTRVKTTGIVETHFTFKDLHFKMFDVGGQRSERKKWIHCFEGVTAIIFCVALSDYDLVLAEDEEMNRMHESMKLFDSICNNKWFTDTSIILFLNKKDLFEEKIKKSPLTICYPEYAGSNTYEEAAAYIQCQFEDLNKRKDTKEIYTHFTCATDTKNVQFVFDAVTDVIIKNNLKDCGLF
HttQ103 aggreg: inhibitors of mutant huntingtin aggregate formation in PC12 cells; PC12 HttQ103-GFP aggregates, Acumen cytometry, 40 h; Potency, µM (highest dose often 46.1 µM), for the others: at the top dose activity change, negative = inhibition, actives largely listed as inhibitors; 220,000 tested, 1.1% active; AID 1688; note: potency is the fitted concentration of half-maximal effect; % is set by controls: 0 for no effect and ±100 for the full control effect; nearly all actives have a fitted effect of over 60% in size
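Aggregates are detected as GFP objects 1–25 µm with signal 6 STDEV over background in lysates of induced PC12 cells. These carry Huntingtin exon 1 with 103 glutamines fused to GFP under an ecdysone promoter; compounds titrated.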
PNC inhibitor: blocks assembly of the perinucleolar compartment. 140,000 tested, 3.1% active. AID 2417. PC3M PTB-GFP, PNC prevalence imaging, 16 h; hits give low values. activity change (PNC), negative = inhibition, % at 10 µM;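 active = readout at or below -70, meaning at least 70% loss of cells showing the perinucleolar compartment, a nuclear body marking cancer cells; inconclusive = readout between -30 and a set limit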;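 note: plate controls were DMSO wells for no effect and camptothecin positive control wells for full effect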
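PC3M cells stably expressing PTB-GFP, 750–1000 cells/well, treated 16 h at 37 °C with compound (23 nl of library stock), in duplicate. After paraformaldehyde fixation and Hoechst stain, imaged at 20x; PNC prevalence scored by image analysis.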
Numbers without * were called inactive; i = inactive; ? = inconclusive; . = no result shown; [ ] = remark or other dose. An excerpt weighted towards active compounds, which were near 11% of everything screened. Unless noted, calls come from the whole dose curve; as a rule, active = well fitted curve in the direction sought with a large enough effect; inconclusive = small, poorly fitted or top-dose-only effect, or another doubt; inactive = no such curve, though single readings can be large; an effect the other way counts as inactive or inconclusive.

SMILES | HTT cytoprotect | HPGD block | ALDH1A1 block | GoLoco inh red | HttQ103 aggreg | PNC inhibitor
Cc1cc(OC(=O)c2c(C)cc(O)cc2O)cc(O)c1C(=O)O | -43% | 16µM* | -13% | 3% | . | .
O=C(CCc1ccc(S(=O)(=O)NC2CCCCC2)cc1)NCc1ccccn1 | -1%[10 µM] | . | -5% | 96% | -25%[9.22 µM] | .
CCOc1cccc2cc(C(=O)NCCC3=CCCCC3)c(=O)oc12 | 2% | . | 25µM* | 17% | 5% | .
Cn1c(N2CCOCC2)c(/C=N/OC(=O)c2ccc(F)cc2)c2ccccc21 | -19% | -8% | -3% | 1% | ? | -99*
CC1(C)CC(=O)C2=C(C1)N(c1ccccc1C#N)C(N)=C(C#N)C2c1cccs1 (centres undefined) | -8% | -5% | -3% | 16% | -23% | ?
CCCCC(=O)Nc1ccc(NC(=O)c2ccc([N+](=O)[O-])cc2Cl)cc1OC | 15%[10 µM] | -5% | -9% | 15% | 0% | -2
O=C(N/N=C/C=C/c1ccco1)/C(=C/c1ccccc1)NC(=O)c1ccccc1 | 19%[10 µM] | -15% | ? | 17% | 7% | 52
N#CCCn1c(=O)c(CCc2ccccc2)nc2cnc(Nc3ccccc3)nc21 | -3% | . | ? | 55% | . | .
CC[C@H]1OC(=O)[C@H](C)C(=O)[C@H](C)[C@@H](OC2O[C@H](C)C[C@H](N(C)C)[C@@H]2O)[C@@](C)(OC)C[C@@H](C)C(=O)[C@@H](C)C2N(CCCCn3cnc(-c4cccnc4)c3)C(=O)O[C@@]21C (some centres undefined) | -19% | . | . | . | 6% | .
CCOC(=O)[C@H](CCc1ccccc1)N[C@@H](C)C(=O)N1[C@H](C(=O)O)C[C@H]2CCC[C@@H]21 | 3.2µM* | 1% | 3%[20.9 µM] | 8.9µM* | 4% | .
COc1ccc(/C=N/N(Cc2ccccc2)c2ccccc2)cc1O | 23%[10 µM] | . | -4% | 5% | 1%[9.22 µM] | .
C(=N/Nc1nnc2c(n1)[nH]c1ccccc12)/c1cccnc1 | -27%[10 µM] | -9% | -6%[13.5 µM] | 2%[14.2 µM] | . | .
CCN(CC)S(=O)(=O)c1ccc(/C(O)=C(\C#N)c2nc3ccccc3n2C)cc1 | -27%[10 µM] | -18% | 20µM* | 1% | -33% | 6
Oc1c(Cl)cc(Cl)cc1/C=N/c1nccs1 | -6% | -23% | 14µM* | 23% | -2% | 2
O=C(CN1CCN(S(=O)(=O)c2ccccc2F)CC1)Nc1ccccc1C(=O)c1ccccc1 | . | . | 2.8µM* | 3% | -21% | .
CCC(C)(C)n1nnnc1C(c1ccncc1)N1CCC(C)CC1 (centres undefined) | -7%[10 µM] | 3% | 9% | -10% | -6% | -119*
Cc1ccccc1C(=O)OCCN1CCOCC1 | 27%[0.074 µM] | -5% | -9% | -2% | -3% | ?
COc1cc(NC(=O)COC(=O)CSc2cc(C)ccc2C)c(C)cc1[N+](=O)[O-] | -11%[10 µM] | -15% | -9% | -28% | 5% | 81
Cc1cccc(/N=C/C2=C(O)CC(C)(C)CC2=O)n1 | 20%[10 µM] | . | . | 3% | 7%[9.22 µM] | .
CC(C)[C@@H](CC(=O)N[C@@H]1CCNC[C@H]1C(=O)N[C@H](CC(=O)N[C@@H](CCC(=O)O)CC(=O)O)Cc1ccccc1)NC(=O)C[C@H](CO)NC(=O)[C@@H]1CCCC[C@H]1N | -11%[1.9 µM] | -4% | -1% | -3% | . | .
O=C(NCc1ccco1)c1sc2cc(Cl)ccc2c1Cl | 1%[10 µM] | 16µM* | 20µM* | 7% | -1% | -11
Cn1ncc(Cl)c1C(=O)Nc1cccc(Cl)c1 | 2%[10 µM] | 13µM* | 7.9µM* | -28% | 6% | -3
Cc1nc(C(F)(F)F)nc(Nc2ccc(N=Nc3ccccc3)cc2)c1C#N | 21%[10 µM] | 0% | 9% | 1% | -10% | -17
O=c1c(Cl)c(N2CCN(S(=O)(=O)c3ccc(F)cc3)CC2)cnn1-c1cccc(Cl)c1 | -8% | 0% | -6% | 7% | -8% | 29
COc1cc2c(cc1OC)OC(C)(C)C=C2 | -31% | -9% | -4% | -1% | . | .
SMILES | HTT cytoprotect | HPGD block | ALDH1A1 block | GoLoco inh red | HttQ103 aggreg | PNC inhibitor
CCOc1ccc(-c2nnn(CC(=O)NCc3ccccc3)n2)cc1 | -41% | . | -2% | 6% | 2% | .
COc1ccc(-c2cc(C(=O)N3CCOCC3)no2)cc1OC | -11% | -17% | 5% | 8% | 8% | -9
CCCCCCNc1nc(-c2ccc(OC)cc2)c(CCC(=O)O)s1 | 5%[10 µM] | ? | 22µM* | -1% | -7% | 1
COc1ccc(OCCSc2nc3ccccc3n2CC(=O)O)cc1 | -12% | -4% | 5% | 11% | 2% | ?
COc1ccc(OC)c(C2=NOC(C(=O)Nc3cc(C)on3)C2)c1 (centres undefined) | 6%[10 µM] | . | . | 0% | -16%[9.22 µM] | .
CCOc1ccc(-n2nnc3c(=O)n(C/C=C/c4ccccc4)cnc32)cc1 | -24%[10 µM] | -19% | 1% | 1% | -4% | -89*
CC1=CC(c2ccccc2)n2nc(NS(=O)(=O)c3ccc(C)cc3)nc2N1 (centres undefined) | -20% | ? | 0.63µM* | . | ? | -10
COC(=O)c1coc(-c2ccc(C)cc2)c1C(=O)OC | -15% | -23% | 22µM* | -5% | 10% | 8
CCOC(=O)Nc1ccc2c(CN3C(=O)NC4(CCCC4)C3=O)cc(=O)oc2c1 | -1%[10 µM] | ? | ? | 11% | 0% | -100*
CN(C1CCCCC1)S(=O)(=O)c1ccc(NC(=O)Cn2nc(-c3ccc(F)cc3)ccc2=O)cc1 | -10%[10 µM] | -15% | 13% | 10% | 28% | ?
CC(=O)N1CCCN(Cc2cn(-c3cccc(C)c3)nc2-c2cccc(F)c2)CC1 | -15%[10 µM] | . | . | 1% | -9%[9.22 µM] | .
CN(Cc1ccco1)c1ncncc1-c1cccc(C#N)c1 | -3% | . | -9% | 3% | . | .
Cc1ccc(C2OCC3(CO)COC(c4ccc(C)cc4)N23)cc1 (centres undefined) | -1% | -11% | 4.5µM* | -14% | 1% | -1
Cc1cccc(NS(=O)(=O)c2cc(C(=O)O)ccc2Cl)c1 | . | -8% | -3% | . | . | .
O=Cc1ccc(-c2ccc(F)cc2)o1 | -16% | . | 1.4µM* | 7% | -1% | .
COc1ccc(-c2cn(-c3ccc(OC)cc3)c3[n+]2-c2ccccc2CC3)cc1 | -50%[10 µM] | -10% | ? | 5% | ? | -96*
CCOC(=O)c1c(-c2ccc(C)o2)csc1NC(=O)CSc1nncs1 | 26% | 20µM* | 11µM* | -14% | 2%[9.22 µM] | ?
COc1cccc(-c2nn(-c3ccccc3)cc2CN(C)Cc2c(C)nc3ccccn23)c1 | 9%[10 µM] | . | ? | 5% | 3%[9.22 µM] | .
O=S(=O)(N/N=C/c1ccc(N2CCOCC2)cc1)c1ccccc1 | -28%[10 µM] | . | 10µM* | 51% | ? | .
CCSc1nnc(NC(=O)c2c(-c3ccccc3Cl)noc2C)s1 | 17% | -26% | 11µM* | -2% | 10% | -16
CCOc1ncccc1C(=O)Nc1nnc(C(CC)CC)s1 | 5% | . | 4.5µM* | 4% | 15% | .
Cc1ccccc1Oc1nnc(-c2cccs2)c2ccccc12 | 12%[10 µM] | . | 6% | . | 3.5µM* | 87
